# Reference: PubChem BioAssay (NCATS)
# Inconclusive results are not listed. Entries that show only a call come without a potency. Activity calls are given as the source filed them. Calls follow the shape of the dose curve; as a rule, active = well fitted curve in the direction sought with a large enough effect; inconclusive = small, poorly fitted or top-dose-only effect, or another doubt; inactive = no such curve, though single readings can be large; an effect the other way counts as inactive or inconclusive.
# Columns and labels:
# [1] = test system: Zika virus NS2B-NS3 protease (unlinked complex); assay: Primary screen GU Rhodamine qHTS for Zika virus inhibitors: Unlinked NS2B-NS3 protease assay (AID 1347159); also: nearly all actives have a fitted effect of over 60% in size
# How it was run: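 Enzyme 25 nM in Tris-HCl pH 8.0 + 0.01% Tween 20; compounds up to 114 microM, 15 min RT dark; + Rhod110 substrate 1.5 microM; read t0 and 15 min; delta fluorescence → % inhibition → 4-parameter Hill fit.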
# [2] = test system: Zika virus NS2B-NS3 protease (linked construct); assay: Primary screen NINDS Rhodamine qHTS for Zika virus inhibitors (AID 1347160); also: nearly all actives have a fitted effect of over 55% in size
# How it was run: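 Enzyme (25 nM, linked NS2B-NS3) was preincubated 15 min with compound in 10 mM Tris-HCl pH 8.0, 0.01% Tween 20. Rhodamine110 substrate (1.5 microM) was then added and fluorescence read at start and after 15 min.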
# [3] = OV-KATE Cancer Cell Toxicity qHTS against the NCATS CANVASS Library (AID 1347345)
# How it was run: (§1)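 Viability read-out: CellTiter-Glo luminescence after 72 h compound exposure at 37 °C/5% CO2. Cells plated at 1000/well, 4 h pre-incubation; 11-point titration. Bortezomib served as control.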
# [4] = HPAF-II Cancer Cell Toxicity qHTS against the NCATS CANVASS Library (AID 1347346); also: series mostly up to about 38 µM; nearly all actives have a fitted effect of over 55% in size
# How it was run: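 1000 HPAF-II cells/well; 4 h pre-incubation; 11-pnt compound titration; 72 h, 37 degrees C/5% CO2; CellTiter-Glo, 15 min RT; luminescence read.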
# [5] = UWB1.289 Cancer Cell Toxicity qHTS against the NCATS CANVASS Library (AID 1347347); also: series mostly up to about 38 µM; nearly all actives have a fitted effect of over 60% in size
# How it was run: as §1
# [6] = OV-SAHO Cancer Cell Toxicity qHTS against the NCATS CANVASS Library (AID 1347348); also: series mostly up to about 38 µM; nearly all actives have a fitted effect of over 55% in size
# How it was run: as §1
# [7] = Panc-1005 Cancer Cell Toxicity qHTS against the NCATS CANVASS Library (AID 1347349); also: series mostly up to about 38 µM; nearly all actives have a fitted effect of over 60% in size
# How it was run: as §1
# [8] = SW1088 Cancer Cell Toxicity qHTS against the NCATS CANVASS Library (AID 1347350); also: series mostly up to about 38 µM; nearly all actives have a fitted effect of over 75% in size
# How it was run: as §1
# [9] = Confirmatory screen NINDS Rhodamine qHTS for Zika virus inhibitors (AID 1347161);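 also: purified Zika NS2B-NS3 protease with linked NS2B cofactor domain and Rhodamine110 peptide substrate; series mostly up to about 110 µM; nearly all actives have a fitted effect of over 60% in size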
# How it was run: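 qHTS dose-response: 25 nM linked protease, pH 8.0 Tris/Tween buffer, cpd titration, 15 min RT preinc, 1.5 microM Rhod110 peptide, 15 min reaction (~15% conversion), Ex480/Em540; 4-parameter Hill fit.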
# [10] = Tertiary RLuc qRT-PCR qHTS assay for Zika virus inhibitors (AID 1347169); also: nearly all actives have a fitted effect of over 55% in size; also: potency is read from the fitted curve at half-maximal effect; as to activity change, negative = inhibition: top concentration of the series differs between compounds
# How it was run: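 Orthogonal cell-based infection assay using recombinant ZIKV-RLuc (Cambodian) in Vero cells; compound added prior to virus at MOI 1-2. Incubation lasts 48-72 hrs at 37 degrees C before live-cell Renilla substrate is added and luminescence measured.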
# [11] = test system: Zika virus NS2B-NS3 protease (linked); assay: 384 well plate NINDS AMC confirmatory qHTS for Zika virus inhibitors (AID 1347163); conditions: Recombinant NS2B-NS3 protease, Ac-VKTGKR-AMC fluorescence; also: potency is read from the fitted curve at half-maximal effect; nearly all actives have a fitted effect of over 50% in size
# How it was run: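 Enzyme (5, 30 or 60 nM final) first met test compounds for ~15 min. The AMC-tagged peptide Ac-VKTGKR-AMC followed at 30 microM. Fluorescence was then recorded at 25 min and scaled against no-enzyme and no-inhibitor wells.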
# [12] = Vero cells viability qHTS for Zika virus inhibitors (AID 1347167)
# How it was run: (§2)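 Luminescent ATP readout (CellTiter Glo) after 30 min at 37 degrees C gives viability; cells in DMEM + 4% FBS were treated 24 to 48 hours with compound, following overnight attachment.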
# [13] = HepG2 cells viability qHTS for Zika virus inhibitors (AID 1347168)
# How it was run: as §2
structure (smiles),measurement,setting,value
COC1C(O)C(OC2CCC3(C=O)C(CCC4C3CCC3(C)C(C5=CC(=O)OC5)CCC43O)C2)OC(C)C1OC1OC(CO)C(O)C(O)C1O (centres undefined),Potency,[1],inactive
same,Potency,[2],inactive
CCC1NC(=O)C2C(Cl)C(Cl)CN2C(=O)C(C(C)O)NC(=O)CC(c2ccccc2)NC(=O)C(CO)NC1=O (centres undefined),Potency,[1],inactive
same,Potency,[2],inactive
COC(=O)N1CCN(C(=O)Cc2ccc(Cl)c(Cl)c2)[C@@H](CN2CCCC2)C1,Potency,[1],inactive
same,Potency,[2],inactive
C[C@@](O)(COc1ccc(C#N)cc1)C(=O)Nc1ccc(C#N)c(C(F)(F)F)c1,Potency,[1],inactive
same,Potency,[2],inactive
CCN1C[C@]2(COC(=O)c3ccccc3N3C(=O)C[C@H](C)C3=O)CC[C@H](OC)[C@@]34[C@@H]5C[C@H]6[C@H](OC)[C@@H]5[C@](O)(C[C@@H]6OC)[C@](O)([C@@H](OC)[C@H]23)[C@@H]14,Potency,[1],inactive
same,Potency,[2],inactive
CC(C)=C1CC[C@]23CO[C@H](C2)[C@@](O)(C(=O)O)CCC13 (some centres undefined),Potency,[1],inactive
same,Potency,[2],inactive
O=C1C[C@@H]2OCC=C3CN4CC[C@]56c7ccccc7N1[C@H]5[C@H]2[C@H]3C[C@H]46,outcome,[3],inactive
same,outcome,[4],inactive
same,outcome,[5],inactive
same,outcome,[6],inactive
same,outcome,[7],inactive
same,outcome,[8],inactive
O=C(O)c1ccnc2cc(C(OCCN3CCCCC3)c3ccccc3Cl)[nH]c12 (centres undefined),Potency,[2],inactive
CC12CCC3C(CCC4(O)CC(O)CCC34C=O)C1(O)CCC2C1=CC(=O)OC1 (centres undefined),Potency,[2],inactive
O=C1OC2(c3cc(Br)c(O)cc3Oc3c2cc(Br)c(O)[c]3[Hg])c2ccccc21 (centres undefined),Potency,[9],inactive
same,"activity change, negative = inhibition",[10],-7.05% [at 0.566 µM] (inactive)
CN(C)[C@@H]1C(=O)C(C(N)=O)=C(O)[C@@]2(O)C(=O)C3=C(O)c4c(O)ccc(Cl)c4[C@@](C)(O)[C@H]3C[C@@H]12,Potency,[11],0.562 µM (active)
CC[C@H](C)[C@H]1O[C@]2(C=C[C@@H]1C)C[C@@H]1C[C@@H](C/C=C(\C)[C@@H](O[C@H]3C[C@H](OC)[C@@H](O[C@H]4C[C@H](OC)[C@@H](O)[C@H](C)O4)[C@H](C)O3)[C@@H](C)/C=C/C=C3\CO[C@@H]4[C@H](O)C(C)=C[C@@H](C(=O)O1)[C@]34O)O2,outcome,[12],inactive
same,outcome,[13],inactive
same,Potency,[10],20.8 µM (active)
C[C@@H]1[C@@H]2Cc3ccc(O)cc3[C@@]1(C)CCN2CC1CC1,outcome,[12],inactive
same,outcome,[13],inactive
same,Potency,[10],inactive
